Records with an inconclusive call do not appear. Entries that show only a call come without a potency. Active and inactive are the calls of the source. The call rests on the fitted dose curve; in most records, active means well fitted inhibition curve with a large enough effect; inconclusive means small, poorly fitted or top-dose-only effect; inactive means no such curve, though single readings can be large or run the other way.
Potency means the concentration at half of the fitted maximal effect.

The assay in a line: BET inhibitor-based combinations targeting novel dependencies in MECOM-rearranged (r) AML: MV-4-11 cell line (AID 2202233). Further: nearly all actives have a fitted effect of over 45% in size. The following applies: MV-4-11 AML viability, CellTiter-Glo luminescence, 48 h; series mostly up to 46 µM. The gist of the method: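 Luminescent ATP readout (CellTiter-Glo, 15 min at room temperature) after 48 hr drug exposure gave viability. Dose-response curves, normalized to DMSO and empty-well controls, were summarized as area under the curve and its mean-centred Z-score.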
On the technique in general: Cellular ATP, detected with luciferase, serves as a proxy for viable cell number.
For the compound `CN1C(=O)COc2c(C(=O)NC3CN4CCC3CC4)cc(Cl)cc21` (stereo not drawn), the Potency entry is “inactive”.
Take `C[C@@H]1CC[C@@]2(OC1)O[C@H]1C[C@H]3[C@@H]4CC=C5C[C@@H](O[C@@H]6O[C@H](CO)[C@@H](O[C@@H]7O[C@@H](C)[C@H](O)[C@@H](O)[C@H]7O)[C@H](O)[C@H]6O[C@@H]6O[C@@H](C)[C@H](O)[C@@H](O)[C@H]6O)CC[C@]5(C)[C@H]4CC[C@]3(C)[C@H]1[C@@H]2C`: the Potency is 5900 nM (active).
Turning to `O=P1(NCCCl)OCCCN1CCCl` (stereo not drawn), the Potency entry is “inactive”.
As for `Cc1c(N)nc([C@H](CC(N)=O)NC[C@@H](N)C(N)=O)nc1C(=O)N[C@H](C(=O)N[C@@H](C)[C@H](O)[C@@H](C)C(=O)N[C@@H](C(=O)NCCc1nc(-c2nc(C(=O)NCCC[S+](C)C)cs2)cs1)[C@@H](C)O)C(O[C@H]1O[C@H](CO)[C@H](O)[C@@H](O)[C@H]1O[C@H]1O[C@H](CO)[C@@H](O)[C@H](OC(N)=O)[C@@H]1O)c1cnc[nH]1` (stereo partly drawn), the Potency is 4560 nM (active).
For the compound `O=C(NCCCNc1nc(Nc2ccc(N3CCOCC3)cc2)ncc1C1CC1)C1CCC1`, the Potency is 372 nM (active).
Take `CN(C)NC(=O)CCC(=O)O`: the Potency entry is “inactive”.
Take `C/C=C(\C)C(=O)N[C@@H](c1ccccc1)[C@@H](O)C(=O)O[C@H]1C[C@@]2(O)[C@@H](OC(=O)c3ccccc3)[C@@H]3[C@]4(OC(C)=O)CO[C@@H]4C[C@H](O)[C@@]3(C)C(=O)[C@H](OC(C)=O)C(=C1C)C2(C)C`: the Potency is 26.3 nM (active).
With `COC12C(COC(N)=O)C3=C(C(=O)C(C)=C(N)C3=O)N1CC1C2N1C` (stereo not drawn), the Potency entry was “inactive”.

The values are drawn from PubChem BioAssay (NCATS).
